The record followed here is ChEMBL document CHEMBL2218924, “A broad activity screen in support of a chemogenomic map for kinase signalling research and drug discovery” (Biochem J, 2013).

Assay [1] has as its target T1, Serine/threonine-protein kinase TBK1 (Homo sapiens) (UniProt Q9UHD2).
T1 sequence (whole entry): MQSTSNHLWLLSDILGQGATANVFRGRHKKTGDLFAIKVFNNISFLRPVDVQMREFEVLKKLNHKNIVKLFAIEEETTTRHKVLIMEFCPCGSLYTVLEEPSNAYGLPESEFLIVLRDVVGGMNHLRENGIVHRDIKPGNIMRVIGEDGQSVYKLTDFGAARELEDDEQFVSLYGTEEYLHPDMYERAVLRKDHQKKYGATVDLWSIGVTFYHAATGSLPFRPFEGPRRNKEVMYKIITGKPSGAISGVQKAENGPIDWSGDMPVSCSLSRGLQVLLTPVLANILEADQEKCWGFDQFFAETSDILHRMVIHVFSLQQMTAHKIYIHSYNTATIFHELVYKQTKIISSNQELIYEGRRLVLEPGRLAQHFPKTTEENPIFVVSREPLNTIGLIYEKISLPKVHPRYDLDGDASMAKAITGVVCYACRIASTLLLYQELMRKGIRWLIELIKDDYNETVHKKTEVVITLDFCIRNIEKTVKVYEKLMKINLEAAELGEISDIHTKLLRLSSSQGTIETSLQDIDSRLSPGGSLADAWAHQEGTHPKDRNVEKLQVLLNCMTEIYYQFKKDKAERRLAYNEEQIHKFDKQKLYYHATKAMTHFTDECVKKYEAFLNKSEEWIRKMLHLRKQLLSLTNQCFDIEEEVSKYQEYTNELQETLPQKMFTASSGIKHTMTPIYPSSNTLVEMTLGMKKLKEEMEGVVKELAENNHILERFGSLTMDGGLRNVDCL
The conditions noted are these: at 10 µM.

The target in assay [2] is T2, TGF-beta receptor type-1 (Homo sapiens) (UniProt P36897).
T2 sequence (whole entry): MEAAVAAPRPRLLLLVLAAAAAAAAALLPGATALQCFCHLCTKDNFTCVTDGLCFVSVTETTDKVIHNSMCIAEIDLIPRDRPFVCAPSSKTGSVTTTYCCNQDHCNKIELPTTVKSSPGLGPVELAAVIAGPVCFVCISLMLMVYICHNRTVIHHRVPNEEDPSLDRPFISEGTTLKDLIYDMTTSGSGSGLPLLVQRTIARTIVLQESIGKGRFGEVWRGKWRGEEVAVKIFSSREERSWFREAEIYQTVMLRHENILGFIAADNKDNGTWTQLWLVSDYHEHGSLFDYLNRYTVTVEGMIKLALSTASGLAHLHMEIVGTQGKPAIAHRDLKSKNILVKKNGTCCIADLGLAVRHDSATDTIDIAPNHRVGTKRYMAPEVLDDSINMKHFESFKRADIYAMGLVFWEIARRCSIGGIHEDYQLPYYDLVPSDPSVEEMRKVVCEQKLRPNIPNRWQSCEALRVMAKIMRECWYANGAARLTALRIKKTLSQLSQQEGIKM
To be noted: at 1 µM.

Assay [3] addresses T2, TGF-beta receptor type-1 (Homo sapiens). To be noted: at 10 µM.
Assay [4] concerns the target Insulin-like growth factor 1 receptor (Homo sapiens) (UniProt P08069). The conditions noted are these: at 1 µM.
The target is the same in assay [5]. The conditions noted are these: at 10 µM.
The target in assay [6] is T3, Inhibitor of nuclear factor kappa-B kinase subunit alpha (Homo sapiens) (UniProt O15111).
T3 sequence (whole entry): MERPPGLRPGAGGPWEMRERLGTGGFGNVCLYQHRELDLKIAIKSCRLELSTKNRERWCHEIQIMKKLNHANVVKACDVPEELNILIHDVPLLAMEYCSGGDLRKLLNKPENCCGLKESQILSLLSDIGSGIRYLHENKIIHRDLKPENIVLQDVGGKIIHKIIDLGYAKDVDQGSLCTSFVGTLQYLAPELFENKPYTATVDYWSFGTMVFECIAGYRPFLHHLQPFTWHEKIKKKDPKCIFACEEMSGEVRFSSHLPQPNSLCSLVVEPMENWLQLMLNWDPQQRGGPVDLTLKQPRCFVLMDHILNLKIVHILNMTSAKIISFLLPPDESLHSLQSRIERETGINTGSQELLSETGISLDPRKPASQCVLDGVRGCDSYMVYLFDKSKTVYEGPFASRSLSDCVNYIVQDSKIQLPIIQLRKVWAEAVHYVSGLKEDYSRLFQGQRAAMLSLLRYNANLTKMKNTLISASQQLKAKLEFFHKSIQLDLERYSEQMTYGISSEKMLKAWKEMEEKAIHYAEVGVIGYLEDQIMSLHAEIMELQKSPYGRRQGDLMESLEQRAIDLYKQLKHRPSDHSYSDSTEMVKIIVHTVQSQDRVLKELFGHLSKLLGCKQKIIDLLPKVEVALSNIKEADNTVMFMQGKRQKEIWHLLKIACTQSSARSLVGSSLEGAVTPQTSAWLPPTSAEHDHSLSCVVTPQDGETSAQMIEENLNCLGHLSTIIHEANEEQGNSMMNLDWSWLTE
To be noted: at 1 µM.

Assay [7] deals with T3, Inhibitor of nuclear factor kappa-B kinase subunit alpha (Homo sapiens). The conditions noted are these: at 10 µM.
In assay [8] the target is T4, Inhibitor of nuclear factor kappa-B kinase subunit beta (Homo sapiens) (UniProt O14920).
T4 sequence (whole entry): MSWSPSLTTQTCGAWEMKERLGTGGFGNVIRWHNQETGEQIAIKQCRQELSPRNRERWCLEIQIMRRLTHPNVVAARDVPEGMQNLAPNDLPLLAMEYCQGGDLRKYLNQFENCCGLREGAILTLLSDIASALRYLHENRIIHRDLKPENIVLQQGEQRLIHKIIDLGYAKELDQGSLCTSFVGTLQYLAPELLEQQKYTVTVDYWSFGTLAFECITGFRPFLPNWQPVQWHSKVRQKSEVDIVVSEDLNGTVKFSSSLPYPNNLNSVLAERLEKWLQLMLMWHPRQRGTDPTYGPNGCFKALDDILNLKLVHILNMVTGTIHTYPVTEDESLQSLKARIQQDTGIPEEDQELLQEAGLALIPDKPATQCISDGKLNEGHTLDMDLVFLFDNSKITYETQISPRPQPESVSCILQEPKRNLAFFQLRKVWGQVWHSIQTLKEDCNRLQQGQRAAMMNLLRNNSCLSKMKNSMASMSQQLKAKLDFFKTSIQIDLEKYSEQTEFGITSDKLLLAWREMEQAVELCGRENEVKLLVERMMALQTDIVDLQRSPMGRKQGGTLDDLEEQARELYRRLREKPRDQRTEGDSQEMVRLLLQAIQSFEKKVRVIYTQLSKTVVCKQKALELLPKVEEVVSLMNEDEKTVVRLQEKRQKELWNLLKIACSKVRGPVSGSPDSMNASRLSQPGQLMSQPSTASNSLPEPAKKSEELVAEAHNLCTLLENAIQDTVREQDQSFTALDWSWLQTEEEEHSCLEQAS
The conditions noted are these: at 1 µM.

In assay [9] the target is T4, Inhibitor of nuclear factor kappa-B kinase subunit beta (Homo sapiens). The conditions noted are these: at 10 µM.
Assay [10] concerns the target Insulin receptor (Homo sapiens) (UniProt P06213). The conditions noted are these: at 1 µM.

SMILES strings stand for the structures.

Chain of Insulin-like growth factor 1 receptor (Homo sapiens) (P08069 31-736 limits assumed): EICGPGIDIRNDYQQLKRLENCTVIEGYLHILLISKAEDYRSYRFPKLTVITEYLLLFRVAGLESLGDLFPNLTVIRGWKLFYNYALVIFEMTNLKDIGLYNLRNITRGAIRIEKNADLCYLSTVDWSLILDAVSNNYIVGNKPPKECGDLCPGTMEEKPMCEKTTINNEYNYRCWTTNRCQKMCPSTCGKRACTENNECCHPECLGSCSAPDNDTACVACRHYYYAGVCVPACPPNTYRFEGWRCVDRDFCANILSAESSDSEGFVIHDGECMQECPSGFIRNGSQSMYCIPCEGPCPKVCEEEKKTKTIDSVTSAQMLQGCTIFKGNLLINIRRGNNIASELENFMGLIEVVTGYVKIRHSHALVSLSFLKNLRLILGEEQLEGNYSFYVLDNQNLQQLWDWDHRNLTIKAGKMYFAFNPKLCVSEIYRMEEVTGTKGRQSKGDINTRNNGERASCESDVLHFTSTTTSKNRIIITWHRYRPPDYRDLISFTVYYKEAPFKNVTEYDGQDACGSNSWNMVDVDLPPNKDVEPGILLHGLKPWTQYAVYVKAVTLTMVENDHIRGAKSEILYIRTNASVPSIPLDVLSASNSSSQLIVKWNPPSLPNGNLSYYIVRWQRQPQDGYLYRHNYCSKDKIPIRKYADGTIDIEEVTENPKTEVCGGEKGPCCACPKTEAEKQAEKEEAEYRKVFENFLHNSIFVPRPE
Chain of Insulin-like growth factor 1 receptor (Homo sapiens) (P08069 741-1367 limits assumed): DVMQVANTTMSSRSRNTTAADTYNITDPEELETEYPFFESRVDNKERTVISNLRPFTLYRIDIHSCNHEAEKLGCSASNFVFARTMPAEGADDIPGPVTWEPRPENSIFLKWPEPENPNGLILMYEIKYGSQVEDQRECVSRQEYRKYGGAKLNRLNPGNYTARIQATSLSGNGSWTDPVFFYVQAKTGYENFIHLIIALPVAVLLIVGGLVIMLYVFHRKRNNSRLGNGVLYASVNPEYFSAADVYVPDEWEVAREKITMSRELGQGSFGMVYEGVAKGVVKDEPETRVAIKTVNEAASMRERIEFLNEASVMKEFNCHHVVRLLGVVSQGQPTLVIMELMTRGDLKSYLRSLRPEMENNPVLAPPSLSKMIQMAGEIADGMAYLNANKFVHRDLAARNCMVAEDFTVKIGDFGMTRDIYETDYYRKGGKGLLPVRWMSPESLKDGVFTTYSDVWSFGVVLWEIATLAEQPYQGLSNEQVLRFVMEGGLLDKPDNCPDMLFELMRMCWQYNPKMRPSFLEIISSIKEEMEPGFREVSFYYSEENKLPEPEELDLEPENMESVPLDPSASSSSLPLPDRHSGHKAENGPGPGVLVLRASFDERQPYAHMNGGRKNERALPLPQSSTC
Chain of Insulin receptor (Homo sapiens) (P06213 28-758 limits assumed): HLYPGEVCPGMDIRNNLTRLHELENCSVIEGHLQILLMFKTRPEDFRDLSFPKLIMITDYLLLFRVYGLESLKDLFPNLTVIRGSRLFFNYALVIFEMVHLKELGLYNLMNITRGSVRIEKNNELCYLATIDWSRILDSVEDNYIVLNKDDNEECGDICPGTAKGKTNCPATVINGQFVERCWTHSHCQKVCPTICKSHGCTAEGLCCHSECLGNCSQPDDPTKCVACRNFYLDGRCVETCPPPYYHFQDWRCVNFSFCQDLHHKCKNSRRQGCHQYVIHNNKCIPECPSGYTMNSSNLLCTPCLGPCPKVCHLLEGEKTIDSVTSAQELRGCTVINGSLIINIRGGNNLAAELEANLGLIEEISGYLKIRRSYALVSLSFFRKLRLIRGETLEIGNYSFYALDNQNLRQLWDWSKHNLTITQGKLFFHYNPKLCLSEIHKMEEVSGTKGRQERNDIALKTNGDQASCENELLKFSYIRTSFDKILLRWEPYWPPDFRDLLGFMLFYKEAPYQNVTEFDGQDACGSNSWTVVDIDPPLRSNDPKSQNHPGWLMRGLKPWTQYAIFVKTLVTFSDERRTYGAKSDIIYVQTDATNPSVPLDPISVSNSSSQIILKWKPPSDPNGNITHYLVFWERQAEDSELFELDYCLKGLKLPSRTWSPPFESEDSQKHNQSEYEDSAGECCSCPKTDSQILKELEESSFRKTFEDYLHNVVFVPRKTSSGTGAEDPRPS
Chain of Insulin receptor (Homo sapiens) (P06213 763-1382 limits assumed): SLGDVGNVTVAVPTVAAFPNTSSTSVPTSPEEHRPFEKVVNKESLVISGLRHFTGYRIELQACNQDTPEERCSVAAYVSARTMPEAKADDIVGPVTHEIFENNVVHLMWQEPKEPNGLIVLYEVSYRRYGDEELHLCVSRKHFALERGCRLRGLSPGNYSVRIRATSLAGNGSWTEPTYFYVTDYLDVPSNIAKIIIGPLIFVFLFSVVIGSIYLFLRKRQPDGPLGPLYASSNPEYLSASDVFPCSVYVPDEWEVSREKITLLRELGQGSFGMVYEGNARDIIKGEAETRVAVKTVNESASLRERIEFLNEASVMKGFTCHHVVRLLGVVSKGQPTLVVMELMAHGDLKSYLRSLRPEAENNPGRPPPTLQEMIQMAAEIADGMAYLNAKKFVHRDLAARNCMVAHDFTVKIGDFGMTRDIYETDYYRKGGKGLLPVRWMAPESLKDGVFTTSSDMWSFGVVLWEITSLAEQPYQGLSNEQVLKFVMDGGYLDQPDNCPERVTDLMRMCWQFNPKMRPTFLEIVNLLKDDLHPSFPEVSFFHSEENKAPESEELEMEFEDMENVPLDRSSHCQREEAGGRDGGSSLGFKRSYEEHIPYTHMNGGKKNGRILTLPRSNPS

By residual activity is commonly meant the signal under treatment as a percentage of the control signal. With `Oc1ccc(Nc2nc(-c3ccc(Cl)cc3)cs2)cc1`, the residual activity in assay [1] is 80%; in assay [2] it was 123%; in [3], 100%; in [4] it was 103%; in assay [5], 108%; in assay [6], 102%. For the same molecule, the residual activity in assay [7] is 134%; in assay [8], 115%; in assay [9], 110%; in assay [10] it was 112%.
